# Laboratory results: PubChem BioAssay (NCATS)
# Values joined by “and” are separate entries in the source; they are usually repeats but may differ in a detail not shown here. Equal values may be shown once. Records with an inconclusive call do not appear. A call without a number means that no potency is given here. Active and inactive are the calls of the source. Unless noted, the call rests on the fitted dose curve; in most records, active means well fitted curve in the direction sought with a large enough effect; inconclusive means small, poorly fitted or top-dose-only effect, or another doubt; inactive means no such curve, though single readings can be large; an effect the other way counts as inactive or inconclusive.
# Key:
# [1] = qHTS assay for measurement of the activity of small molecule inhibitors on Zika virus induced Caspase-3 activity in human astrocytoma cells (AID 1224859)
# In short: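 Compound added 1 h pre-infection; ZIKV 2 FFU/cell on SNB-19 cells, 6 h, 37 C/5% CO2. Caspase-Glo 3/7 luminescence; values as % inhibition of ZIKV-induced caspase activity.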
# [2] = qHTS Screen of the MIPE 4.0 Collection Against Ewings Sarcoma (EW8) (AID 1259255); further: nearly all actives have a fitted effect of over 35% in size; further: potency means the concentration at half of the fitted maximal effect
# In short: (§1)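 Log-phase cells in RPMI with 5% FBS attached for 4 h, then received compounds as a titration for 48 h at 37C, 5% CO2. Viability was read by CellTiter-Glo luminescence and normalized to DMSO and no-cell wells.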
# [3] = P-glycoprotein substrates identified in KB-3-1 adenocarcinoma cell line, qHTS therapeutic library screen (AID 1346986); further: nearly all actives have a fitted effect of over 60% in size
# In short: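 KB-3-1 parental and colchicine-selected P-gp-overexpressing KB-8-5-11 cells (colchicine omitted during assay), 500 cells/well, dosed in dose-response for 72 h at 37 °C; CellTiter-Glo luminescence. Cytotoxic: curve class -1.1 to -2.4, max response >50%, AC50 < 10 uM.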
# [4] = P-glycoprotein substrates identified in KB-8-5-11 adenocarcinoma cell line, qHTS therapeutic library screen (AID 1346987); further: nearly all actives have a fitted effect of over 65% in size; further: potency means the concentration at half of the fitted maximal effect
# In short: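 KB-8-5-11, a colchicine-selected P-gp-overexpressing KB-3-1 subline, was grown without colchicine for the assay. Cells were seeded at 500 cells/well, dosed in concentration-response and incubated 72 h at 37 degree C, 5% CO2. Viability was read by CellTiter-Glo luminescence.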
# [5] = NS1 protein of Zika virus - qHTS assay to identify small molecule inhibitors in human HEK 293 cells (AID 1347053); further: series mostly up to about 46 µM; nearly all actives have a fitted effect of over 55% in size
# In short: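 Following 20 h seeding, HEK 293 cells took compound, then 1 h later ZIKV MR766 (MOI = 0.5). Incubation ran 24 h at 37 C before TR-FRET detection of NS1; a drop in signal indicates inhibition.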
# [6] = qHTS of pediatric cancer cell lines to identify multiple opportunities for drug repurposing: Primary screen for TC32 cells (AID 1347089); further: nearly all actives have a fitted effect of over 60% in size; further: potency means the concentration at half of the fitted maximal effect
# In short: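 Measured quantity: luminescence from CellTiter-Glo, reflecting metabolically active TC32 cells following 48 h of compound. Curves came straight from multi-point titrations, with 8 or 11 points in primary and 11 in confirmatory screening.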
# [7] = qHTS of pediatric cancer cell lines to identify multiple opportunities for drug repurposing: Primary screen for DAOY cells (AID 1347090); further: nearly all actives have a fitted effect of over 55% in size; further: potency means the concentration at half of the fitted maximal effect
# In short: (§2)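 Viability measured as metabolically active cells via CellTiter-Glo luminescence following 48 hours of compound exposure, 11-point dilutions in confirmatory testing. 500-1,000 cells/well plated 5 hours before dosing; controls were DMSO and 2.3 µM bortezomib.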
# [8] = qHTS of pediatric cancer cell lines to identify multiple opportunities for drug repurposing: Primary screen for SJ-GBM2 cells (AID 1347091); further: potency means the concentration at half of the fitted maximal effect
# In short: as §2
# [9] = qHTS Screen of the MIPE 4.0 Collection Against Ewings Sarcoma (TC32) (AID 1259256); further: nearly all actives have a fitted effect of over 45% in size; further: potency means the concentration at half of the fitted maximal effect
# In short: as §1
# [10] = qHTS assay to identify small molecule inhibitors of chordoma cells - UCH-2 (AID 1259356); further: series mostly up to about 46 µM
# [11] = Natriuretic polypeptide receptor (hNpr1) antagonism - Pilot counterscreen GloSensor control cell line (AID 1347045; calls by dose curve; further: series mostly up to about 38 µM)
# In short: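 HEK293 cGMP GloSensor cells preloaded 2 h with 2% GloSensor reagent, then compound 30 min before baseline luminescence read. Stimulated with 50 uM sodium nitroprusside, 20 min at room temperature, then read again; counterscreen for Npr1 antagonism.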
# [12] = molecular target: Atrial natriuretic peptide receptor 1 (Homo sapiens) (UniProt P16066); experiment: Natriuretic polypeptide receptor (hNpr1) antagonism - Pilot screen (AID 1347049; calls by dose curve;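 further: agonist-evoked cGMP luminescence read 20 min after hNppA addition; series mostly up to about 58 µM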)
# In short: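 HEK293 cells expressing hNpr1 and GloSensor cGMP luciferase, 1500/well, loaded with 2% GloSensor reagent 2 h, compound 30 min at room temperature; luminescence read before and 20 min after 0.1 nM hNppA stimulation.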
# [13] = molecular target: Atrial natriuretic peptide receptor 2 (Homo sapiens) (UniProt P20594); experiment: Natriuretic polypeptide receptor (hNpr2) antagonism - Pilot subtype selectivity assay (AID 1347050; calls by dose curve)
# In short: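 HEK293 cells expressing hNpr2 and a GloSensor cGMP luciferase sensor, 1500/well, preloaded 2 h with 2% GloSensor reagent, compound 30 min, then 1 nM hNppC for 20 min. Antagonism from luminescence after versus baseline pre-read; LOPAC in 1:5 titrations.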
# [14] = molecular target: T1, Tyrosine-protein phosphatase non-receptor type substrate 1 (Homo sapiens) + Leukocyte surface antigen CD47 (Homo sapiens) (UniProt P78324+Q08722); experiment: CD47-SIRPalpha protein protein interaction - LANCE assay qHTS validation (AID 1347057; active means well fitted curve in the direction sought with a large enough effect in the signal ratio, with a control signal flat, not every such curve was filed as active; the % refers to the signal ratio; further: series mostly up to about 38 µM)
# In short: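 First, His-tagged CD47 and Eu-labelled anti-His antibody met the compound for 30 min; next, site-specifically biotinylated SIRPalpha was added for 30 min; finally streptavidin-APC was added before reading the TR-FRET ratio.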
# [15] = molecular target: T1, Tyrosine-protein phosphatase non-receptor type substrate 1 (Homo sapiens) + Leukocyte surface antigen CD47 (Homo sapiens); experiment: CD47-SIRPalpha protein protein interaction - HTRF assay qHTS validation (AID 1347058; active means well fitted curve in the direction sought with a large enough effect in the signal ratio, not every such curve was filed as active; the % refers to the signal ratio;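 further: recombinant soluble extracellular CD47 with His tag and biotinylated SIRPalpha domains; series mostly up to about 38 µM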)
# In short: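 TR-FRET read (Ch1/Ch2 ratio) of soluble extracellular CD47 and Avi-biotinylated SIRPalpha domains in PBS pH 7.4 with 0.05% IGEPAL; 7-point compound titration. Sequential 30 min room-temperature steps; non-biotinylated SIRPalpha as control inhibitor.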
# [16] = molecular target: T1, Tyrosine-protein phosphatase non-receptor type substrate 1 (Homo sapiens) + Leukocyte surface antigen CD47 (Homo sapiens); experiment: CD47-SIRPalpha protein protein interaction - Alpha assay qHTS validation (AID 1347059);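 further: bead proximity luminescence from CD47 binding SIRPalpha after compound preincubation with SIRPalpha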
# In short: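 Biotinylated Avi-tagged SIRPalpha (25 nM) preincubated 30 min with compound, then His-tagged CD47 (12.5 nM) added 30 min; AlphaScreen with Ni-NTA acceptor and streptavidin donor beads. PBS pH 7.4, 0.05% IGEPAL, room temperature; 7-point titrations.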
# [17] = molecular target: Parathyroid hormone/parathyroid hormone-related peptide receptor (Homo sapiens) (UniProt Q03431); experiment: qHTS for PTHR1 Agonists: Optimization Screen against the NCGC LOPAC library (AID 1347079);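 further: GloSensor cAMP luminescence in HEK-293 GP2 cells expressing human PTHR1 with IBMX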
# In short: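 Agonist readout: GloSensor cAMP luminescence, read after 15 min at room temperature. HEK-293-derived GP2 line carries PTHR1; compounds tested as a titration for 1 hr at 37C in presence of IBMX. M-PTH (1-15) served as control.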
# Atrial natriuretic peptide receptor 2 (Homo sapiens), sequence (P20594 whole entry, looked up): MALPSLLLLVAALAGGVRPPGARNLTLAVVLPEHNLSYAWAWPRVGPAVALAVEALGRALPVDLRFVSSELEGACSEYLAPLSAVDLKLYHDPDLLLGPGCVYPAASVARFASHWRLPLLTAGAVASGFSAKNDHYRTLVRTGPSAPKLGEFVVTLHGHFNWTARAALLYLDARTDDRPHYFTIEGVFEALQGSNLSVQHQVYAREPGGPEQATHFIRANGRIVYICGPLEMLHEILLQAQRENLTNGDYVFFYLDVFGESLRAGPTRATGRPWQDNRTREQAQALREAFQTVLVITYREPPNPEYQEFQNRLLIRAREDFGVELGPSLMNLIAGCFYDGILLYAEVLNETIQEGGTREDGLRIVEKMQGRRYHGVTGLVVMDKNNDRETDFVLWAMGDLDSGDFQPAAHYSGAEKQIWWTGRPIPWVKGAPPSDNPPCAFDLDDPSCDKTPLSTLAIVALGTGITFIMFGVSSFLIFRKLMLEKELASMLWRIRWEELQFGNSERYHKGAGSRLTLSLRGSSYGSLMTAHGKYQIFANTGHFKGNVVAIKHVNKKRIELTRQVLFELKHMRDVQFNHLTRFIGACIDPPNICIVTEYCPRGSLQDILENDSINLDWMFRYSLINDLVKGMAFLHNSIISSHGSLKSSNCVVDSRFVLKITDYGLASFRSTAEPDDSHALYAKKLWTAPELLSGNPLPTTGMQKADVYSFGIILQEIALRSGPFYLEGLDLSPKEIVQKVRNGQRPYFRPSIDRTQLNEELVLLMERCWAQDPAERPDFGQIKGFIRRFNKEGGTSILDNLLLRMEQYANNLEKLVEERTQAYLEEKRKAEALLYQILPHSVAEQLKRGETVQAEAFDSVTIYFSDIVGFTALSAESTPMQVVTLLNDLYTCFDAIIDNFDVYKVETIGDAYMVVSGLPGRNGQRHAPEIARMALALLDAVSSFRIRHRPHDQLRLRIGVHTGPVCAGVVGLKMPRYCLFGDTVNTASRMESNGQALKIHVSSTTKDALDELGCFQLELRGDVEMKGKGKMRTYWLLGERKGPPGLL
# Parathyroid hormone/parathyroid hormone-related peptide receptor (Homo sapiens), sequence (Q03431 whole entry, looked up): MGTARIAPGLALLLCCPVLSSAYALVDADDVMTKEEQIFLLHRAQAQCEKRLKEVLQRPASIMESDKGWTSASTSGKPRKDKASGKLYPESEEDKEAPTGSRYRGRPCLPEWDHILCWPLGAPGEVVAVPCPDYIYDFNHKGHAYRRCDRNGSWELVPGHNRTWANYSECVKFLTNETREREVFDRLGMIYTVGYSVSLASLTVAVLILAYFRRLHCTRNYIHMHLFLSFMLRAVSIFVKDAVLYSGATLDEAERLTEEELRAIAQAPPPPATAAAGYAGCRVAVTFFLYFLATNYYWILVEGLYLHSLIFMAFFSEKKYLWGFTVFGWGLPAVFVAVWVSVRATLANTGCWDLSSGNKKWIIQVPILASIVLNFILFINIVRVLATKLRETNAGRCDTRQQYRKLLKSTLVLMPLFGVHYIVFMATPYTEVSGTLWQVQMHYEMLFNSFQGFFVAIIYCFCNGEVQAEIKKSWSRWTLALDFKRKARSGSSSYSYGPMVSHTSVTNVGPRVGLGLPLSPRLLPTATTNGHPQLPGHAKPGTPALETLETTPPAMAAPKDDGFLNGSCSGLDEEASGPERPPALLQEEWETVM
# Atrial natriuretic peptide receptor 1 (Homo sapiens), sequence (P16066 whole entry, looked up): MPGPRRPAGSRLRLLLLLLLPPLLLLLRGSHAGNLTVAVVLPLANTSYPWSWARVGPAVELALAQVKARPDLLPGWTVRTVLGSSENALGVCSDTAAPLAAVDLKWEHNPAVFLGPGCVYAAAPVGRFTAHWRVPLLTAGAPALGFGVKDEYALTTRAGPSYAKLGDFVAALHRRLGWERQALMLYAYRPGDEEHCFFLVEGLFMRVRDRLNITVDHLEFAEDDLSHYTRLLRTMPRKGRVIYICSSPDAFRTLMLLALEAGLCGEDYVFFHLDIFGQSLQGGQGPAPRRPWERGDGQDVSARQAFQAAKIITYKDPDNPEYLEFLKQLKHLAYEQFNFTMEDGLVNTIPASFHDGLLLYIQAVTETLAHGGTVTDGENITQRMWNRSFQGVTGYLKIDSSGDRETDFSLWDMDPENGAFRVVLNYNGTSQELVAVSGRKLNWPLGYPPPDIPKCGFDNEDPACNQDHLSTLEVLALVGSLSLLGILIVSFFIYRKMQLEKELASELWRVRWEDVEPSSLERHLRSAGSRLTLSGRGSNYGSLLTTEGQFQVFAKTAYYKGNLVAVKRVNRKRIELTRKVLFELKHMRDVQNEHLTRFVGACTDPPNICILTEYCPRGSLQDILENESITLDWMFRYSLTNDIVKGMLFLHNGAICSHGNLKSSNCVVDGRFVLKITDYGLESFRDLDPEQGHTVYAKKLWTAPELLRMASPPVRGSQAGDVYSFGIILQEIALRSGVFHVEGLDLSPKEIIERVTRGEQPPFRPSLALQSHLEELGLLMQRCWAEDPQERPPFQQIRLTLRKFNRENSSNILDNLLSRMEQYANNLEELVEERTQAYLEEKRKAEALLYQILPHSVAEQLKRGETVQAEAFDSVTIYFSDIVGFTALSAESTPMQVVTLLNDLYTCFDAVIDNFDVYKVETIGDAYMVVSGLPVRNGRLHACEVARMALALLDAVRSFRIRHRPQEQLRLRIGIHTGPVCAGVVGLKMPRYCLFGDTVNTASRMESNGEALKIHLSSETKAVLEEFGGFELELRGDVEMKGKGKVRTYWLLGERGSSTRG
# T1 sequence (P78324 whole entry, looked up): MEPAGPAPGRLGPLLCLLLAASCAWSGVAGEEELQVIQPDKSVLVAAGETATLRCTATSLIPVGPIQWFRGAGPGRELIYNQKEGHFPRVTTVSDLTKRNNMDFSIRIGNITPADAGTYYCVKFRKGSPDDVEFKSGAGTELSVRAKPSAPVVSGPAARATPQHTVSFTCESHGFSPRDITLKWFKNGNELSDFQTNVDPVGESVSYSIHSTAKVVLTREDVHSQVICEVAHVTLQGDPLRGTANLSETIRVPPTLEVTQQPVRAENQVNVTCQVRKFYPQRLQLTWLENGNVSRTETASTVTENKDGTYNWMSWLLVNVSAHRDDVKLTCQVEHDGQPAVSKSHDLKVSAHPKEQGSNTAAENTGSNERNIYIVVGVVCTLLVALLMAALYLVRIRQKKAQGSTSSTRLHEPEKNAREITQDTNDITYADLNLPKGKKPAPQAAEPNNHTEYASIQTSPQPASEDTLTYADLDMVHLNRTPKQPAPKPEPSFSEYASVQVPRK
# T1 sequence (Q08722 whole entry, looked up): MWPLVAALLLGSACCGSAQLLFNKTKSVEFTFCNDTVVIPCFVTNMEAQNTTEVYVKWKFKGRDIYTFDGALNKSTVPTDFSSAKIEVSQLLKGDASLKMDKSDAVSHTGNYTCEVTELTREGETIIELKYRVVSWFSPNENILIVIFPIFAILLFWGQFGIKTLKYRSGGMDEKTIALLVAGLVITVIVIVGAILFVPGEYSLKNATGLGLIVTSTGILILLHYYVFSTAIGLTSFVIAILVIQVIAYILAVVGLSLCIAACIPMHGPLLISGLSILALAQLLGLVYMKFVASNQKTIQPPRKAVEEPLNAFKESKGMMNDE
smiles,measurement,setting,value
O=C(Nc1c(Cl)cncc1Cl)c1ccc(OC(F)F)c(OCC2CC2)c1,Potency,[1],inactive
same,Potency,[2],inactive
same,Potency,[3],inactive
same,Potency,[4],inactive
same,Potency,[5],inactive
same,Potency,[6],inactive
same,Potency,[7],inactive
same,Potency,[8],inactive
CC=CC(=O)N(CC)c1ccccc1C,Potency,[1],inactive
same,Potency,[2],inactive
same,Potency,[4],inactive
same,Potency,[5],inactive
same,Potency,[6],inactive
same,Potency,[7],inactive
same,Potency,[8],inactive
CC(C)(C)c1cc(C(=O)O)c(NC(=O)Nc2ccc3[nH]ncc3c2)s1,Potency,[1],inactive
same,Potency,[2],inactive
same,Potency,[3],inactive
same,Potency,[4],inactive
same,Potency,[5],inactive
same,Potency,[6],inactive
same,Potency,[8],inactive
COc1ccc2cccc(CCNC(C)=O)c2c1,Potency,[1],inactive
same,Potency,[2],inactive
same,Potency,[9],inactive
same,Potency,[4],inactive
same,Potency,[5],inactive
same,Potency,[6],inactive
same,Potency,[7],inactive
same,Potency,[8],inactive
Nc1ncnc2c1ncn2[C@@H]1O[C@H](CO)C[C@@H]1O,Potency,[1],inactive
same,Potency,[2],inactive
same,Potency,[3],inactive
same,Potency,[5],inactive
same,Potency,[6],inactive
same,Potency,[8],inactive
NS(=O)(=O)c1ccc(NC2=CC(=O)c3ccccc3C2=O)cc1,Potency,[1],inactive
same,Potency,[2],1.87 µM (active)
same,Potency,[4],inactive
same,Potency,[5],inactive
same,Potency,[7],inactive
same,Potency,[8],inactive
CN[C@@H](C)C(=O)N[C@H]1CN(C(=O)CC(C)C)CC[C@H]2CC[C@@H](C(=O)NC(c3ccccc3)c3ccccc3)N2C1=O,Potency,[1],inactive
same,Potency,[2],inactive
same,Potency,[4],inactive
same,Potency,[5],inactive
same,Potency,[6],inactive
same,Potency,[7],2.35 µM (active)
same,Potency,[8],0.935 µM (active)
CC(=O)OC1C(C)OC(Oc2c(-c3ccc(O)cc3)oc3cc(O)cc(O)c3c2=O)C(O)C1OC(C)=O (configuration not stated),Potency,[1],inactive
same,Potency,[2],inactive
same,Potency,[9],inactive
same,Potency,[4],inactive
same,Potency,[5],inactive
same,Potency,[6],inactive
same,Potency,[7],inactive
CCOc1ccc(Nc2nc(-c3c(C)nc4ccccn34)cs2)cc1,Potency,[1],inactive
same,Potency,[9],inactive
same,Potency,[4],1 nM (active) and 36.6 nM (active)
same,Potency,[5],inactive
same,Potency,[6],0.165 µM (active)
Clc1ccc(-c2nc3sccn3c2C=NOCc2ccc(Cl)c(Cl)c2)cc1,Potency,[1],inactive
same,Potency,[2],inactive
same,Potency,[4],inactive
same,Potency,[5],inactive
same,Potency,[6],inactive
same,Potency,[7],inactive
same,Potency,[8],inactive
CNC(=O)c1ccc2cc(C3(O)CCn4cncc43)ccc2c1 (configuration not stated),Potency,[1],inactive
same,Potency,[2],inactive
same,Potency,[3],inactive
same,Potency,[4],inactive
same,Potency,[5],inactive
same,Potency,[6],inactive
same,Potency,[7],inactive
same,Potency,[8],inactive
CC(C)(C)OC(=O)N[C@H]1CCCCCC=C[C@@H]2C[C@@]2(C(=O)NS(=O)(=O)C2CC2)NC(=O)[C@@H]2C[C@@H](OC(=O)N3Cc4cccc(F)c4C3)CN2C1=O,Potency,[1],inactive
same,Potency,[9],inactive
same,Potency,[4],inactive
same,Potency,[5],inactive
same,Potency,[6],inactive
same,Potency,[7],inactive
same,Potency,[8],inactive
CCNc1cc(NC2CCC(O)CC2)nc(Nc2ccc3c(ccn3Cc3ccccc3)c2)n1 (configuration not stated),Potency,[1],inactive
same,Potency,[9],23.5 µM (active)
same,Potency,[6],inactive
same,Potency,[8],29.6 µM (active)
O=C(NCCN1CCOCC1)c1ccc(Cl)cc1,Potency,[1],inactive
same,outcome,[10],inactive
same,Potency,[4],inactive
same,Potency,[11],inactive
same,outcome,[12],inactive
same,outcome,[13],inactive
same,Potency,[5],inactive
same,outcome,[14],inactive
same,outcome,[15],inactive
same,outcome,[16],inactive
same,outcome,[17],inactive
same,Potency,[6],inactive
same,Potency,[7],inactive
same,Potency,[8],inactive
O=C(O)CCc1nc(-c2ccccc2)c(-c2ccccc2)o1,Potency,[1],inactive
same,outcome,[10],inactive
same,Potency,[3],inactive
same,Potency,[4],inactive
same,Potency,[11],inactive
same,outcome,[12],inactive
same,outcome,[13],inactive
same,Potency,[5],inactive
same,outcome,[14],inactive
same,outcome,[15],inactive
same,outcome,[16],inactive
same,outcome,[17],inactive
same,Potency,[6],inactive
same,Potency,[7],inactive
same,Potency,[8],inactive
CCN(CC)C(=O)c1ccc(O)c(OC)c1,Potency,[1],inactive
same,outcome,[10],inactive
same,Potency,[4],inactive
same,Potency,[11],inactive
same,outcome,[12],inactive
same,outcome,[13],inactive
same,Potency,[5],inactive
same,outcome,[14],inactive
same,outcome,[15],inactive
same,outcome,[16],inactive
same,outcome,[17],inactive
same,Potency,[6],inactive
same,Potency,[7],inactive
same,Potency,[8],inactive
CC(=O)CCCCn1c(=O)c2c(ncn2C)n(C)c1=O,Potency,[1],inactive
same,outcome,[10],inactive
same,Potency,[3],inactive
same,Potency,[4],inactive
same,outcome,[12],inactive
same,outcome,[13],inactive
same,Potency,[5],inactive
same,outcome,[17],inactive
same,Potency,[6],inactive
same,Potency,[7],inactive
same,Potency,[8],inactive
CCN(CC)CCOC(=O)c1ccc(N)cc1,Potency,[1],inactive
same,outcome,[10],inactive
same,Potency,[4],inactive
same,Potency,[11],inactive
same,outcome,[12],inactive
same,outcome,[13],inactive
same,Potency,[5],inactive
same,outcome,[14],inactive
same,outcome,[15],inactive
same,outcome,[16],inactive
same,outcome,[17],inactive
same,Potency,[6],inactive
same,Potency,[7],inactive
same,Potency,[8],inactive
COc1ccc2cc(-c3nc(-c4ccc(S(C)=O)cc4)[nH]c3-c3ccncc3)ccc2c1 (configuration not stated),Potency,[1],inactive
same,Potency,[9],20.9 µM (active)
same,Potency,[4],inactive
same,Potency,[6],inactive
same,Potency,[7],inactive
same,Potency,[8],14.8 µM (active)
C=C1C(=O)OC(CCCCCCCC)C1C(=O)O (configuration not stated),Potency,[1],inactive
same,Potency,[9],26.4 µM (active)
same,Potency,[5],inactive
same,Potency,[6],inactive
same,Potency,[7],inactive
same,Potency,[8],20.9 µM (active)
